Structures are written as SMILES. “And” between values parts separate entries of the source, which are not always exact repeats. Equal values may be shown once. Records with an inconclusive call do not appear. The source made the active and inactive calls. Unless noted, calls follow the shape of the full dose curve.

The nature of assay [1]: NCATS anti-infectives library activity on the primary C. elegans qHTS viability assay (AID 1745855). Also: potency is read from the fitted curve at half-maximal effect. The procedure, abridged:
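Viability read-out is GFP fluorescence of PE254-GFP-FLuc C. elegans, measured by laser cytometry (488 nm) at day 0, 3 and 7. Ten L1 worms per well were incubated 7 days at 21 °C with compounds and bacterial capsules in S medium.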

The nature of assay [2]: qHTS drug screen for cell cycle checkpoint inhibitors in PARPi-resistant BRCA-mutant ovarian cancer cell lines. (AID 1963452). The conditions noted are these: PEO1/OlaR viability, CellTiter-Glo luminescence, 96 h, stronger effect = lower value. The essentials: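 PEO1, PEO4 and PEO1/OlaR ovarian cancer cells, 600 per well, exposed 96 h at 37C to a dilution series. Viability read by CellTiter-Glo luminescence, normalized to DMSO and empty wells; activity summarized as Z-AUC.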
A general note: qHTS replaces the single test concentration by a dilution series.

Assay [3] is described as follows: qHTS profiling for inhibitors of Plasmodium falciparum proliferation (AID 504749; active = well fitted curve in the direction sought with a large enough effect; an effect the other way counts as inactive or inconclusive;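 also: 0% = DMSO vehicle and full inhibition = artemisinin control; nearly all actives have a fitted effect of over 60% in size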). The conditions noted are these: P. falciparum in erythrocytes, SYBR Green DNA, 72 h, at 28.7 µM (top of the series). The procedure, abridged: (§1)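 Parasite proliferation within erythrocytes, 72 h exposure. Endpoint: SYBR Green I fluorescence after overnight lysis at room temperature. Controls: 0.29 uM artemisinin, DMSO.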

For assay [4], the system named is GB4. Described as above. The conditions noted are these: P. falciparum in erythrocytes, SYBR Green DNA, 72 h; series mostly up to 28.7 µM. The essentials: as §1
The nature of assay [5]: qHTS assay for small molecule antagonists of peroxisome proliferator-activated receptor delta signaling (AID 588535; active = well fitted inhibition curve with a large enough effect in the signal ratio, with a control signal flat, not every such curve was filed as active; the % refers to the signal ratio;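 as to max response: cells co-treated with a PPAR-delta agonist as stimulator during compound exposure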). The conditions noted are these: HEK293T PPARd-UAS-bla, beta-lactamase FRET ratio, 18 h; 460 nm channel. The essentials: (§2)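 Reporter: UAS-bla under PPAR-delta response element, HEK293T host. Medium: 2% charcoal/dextran FBS. Dosing: titration, 18 hrs, 37 C. Detection: CCF4, 2 hrs RT, 405 ex/460 and 530 em.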

For assay [6], the target named is Peroxisome proliferator-activated receptor delta (Homo sapiens) (UniProt Q03181). Described as above. The procedure, abridged:
as §2

The target of assay [7] is Peroxisome proliferator-activated receptor gamma (Homo sapiens) (UniProt P37231). Description: qHTS assay for small molecule agonists of peroxisome proliferator-activated receptor gamma signaling (AID 588536; active = well fitted curve in the direction sought with a large enough effect in the signal ratio, with a control signal flat, not every such curve was filed as active; the % refers to the signal ratio;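 also: 0% = DMSO basal wells and 100% = rosiglitazone at 2 µM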). The procedure, abridged:
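PPAR-gamma-UAS-bla HEK293 cells in medium with 1% charcoal/dextran-treated FBS were exposed to compounds for 16 h at 37 C. Beta-lactamase activity was read with CCF4 substrate (405 nm excitation, 460/530 nm emission).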

The target in assay [8] is Thyroid hormone receptor beta (Homo sapiens) (UniProt P10828). Briefly: qHTS assay for small molecule agonists of thyroid hormone receptor beta signaling (AID 588545). The procedure, abridged:
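Agonist-mode beta-lactamase reporter assay, HEK 293 cells, 2% charcoal/dextran FBS; cells plated 4 hrs, compound 18 hrs at 37 C, CCF4 2 hrs RT. Normalized to 10 nM T3 (100%) and DMSO (0%); Hill fit gives EC50, efficacy.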

Assay [9] in a line: qHTS assay for small molecule agonists of the antioxidant response element (ARE) signaling pathway (AID 651741; active = well fitted activation curve with a large enough effect in the signal ratio; the % refers to the signal ratio; also: potency is read from the fitted curve at half-maximal effect; as to activation: % of control where 0% means no effect). The essentials:
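Compounds in DMSO are pinned onto HepG2 ARE-bla cells (2,000/well) that were preincubated 5 h; plates stay 16 h at 37 C, then beta-lactamase activity is detected with LiveBLAzer B/G substrate by fluorescence.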

Assay [10] is described as follows: qHTS assay for small molecule activators of the p53 signaling pathway (AID 651743; active = well fitted activation curve with a large enough effect in the signal ratio, not every such curve was filed as active; the % refers to the signal ratio; also: % of control where 0% means no effect). The conditions noted are these: HCT-116 p53RE-bla, beta-lactamase FRET ratio, 16 h; activation: stronger effect = higher value. The procedure, abridged: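 Cell-based beta-lactamase reporter (p53 response elements, HCT-116 background). After a 5-hour preincubation, cells received compound for 16 hours at 37 C; substrate development ran 2 hours at room temperature.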

In assay [11] the target is Peroxisome proliferator-activated receptor alpha (Homo sapiens) (UniProt Q07869). Description: qHTS assay for small molecule agonists of the peroxisome proliferator-activated receptor alpha (PPARalpha) signaling pathway (AID 651778; active = well fitted curve in the direction sought with a large enough effect; an effect the other way counts as inactive or inconclusive; also: % of control where 0% means no effect). The conditions noted are these: PathHunter PPARalpha complementation, chemiluminescence, 6 h; max response: stronger effect = higher value. The essentials:
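Cells plated at 2,000/well and held overnight at 37 C, 5% CO2, then compound added by pin tool for 6 hr; after PathHunter detection reagent and 60 min at room temperature, chemiluminescence from enzyme complementation was read.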

Assay [12] in a line: qHTS assay for cell viability of the p53RE-bla HCT-116 cell line (AID 743292; active = well fitted curve in the direction sought with a large enough effect; an effect the other way counts as inactive or inconclusive; also: % is scaled to controls: 0 for no effect and ±100 for the full control effect; nearly all actives have a fitted effect of over 55% in size). The essentials:
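After plating at 4,000 cells per well and a 5 h rest at 37 C, HCT-116 cells carrying p53RE-bla received test chemicals in DMSO. Sixteen hours later at 37 C, CellTiter-Glo was added and luminescence recorded following 30 min at room temperature.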

Assay [13] deals with Nuclear receptor subfamily 1 group I member 2 (Rattus norvegicus) (UniProt Q9R1A7). Briefly: qHTS assay for small molecule activators of the rat pregnane X receptor (rPXR) signaling pathway (AID 651751; call rule not given here; also: 0% is about no effect). To be noted: rPXR reporter cells, luciferase (One-Glo), 24 h.
Assay [14] concerns the target Vitamin D3 receptor (Homo sapiens) (UniProt P11473). Briefly: qHTS assay for small molecule antagonists of vitamin D receptor signaling (AID 588541).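 Also: receptor activated by calcitriol during compound treatment; % is scaled to controls: 0 for no effect and ±100 for the full control effect.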 The essentials: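 VDR-UAS-bla HEK293T cells (2000/well, 2% charcoal-stripped FBS) were treated with titrated compounds plus 1-alpha,25-dihydroxyvitamin D3 (50 nM or 3 nM final) for 16 h at 37 C. CCF4 beta-lactamase fluorescence was read; Hill fits gave IC50.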

For assay [15] the target is unchanged. Description: qHTS assay for small molecule agonists of vitamin D receptor signaling (AID 588543).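 Also: 0% = DMSO basal and 100% = reference agonist control.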 The procedure, abridged:
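VDR-UAS-bla HEK293T cells, 2000/well, 2% charcoal-stripped FBS; compound titration 16 h at 37 C; CCF4 beta-lactamase ratio read. Normalized to 50 nM 1-alpha,25-dihydroxyvitamin D3 (100%) and DMSO; Hill fit gives EC50, efficacy.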

Assay [16] in a line: qHTS assay for small molecule agonists of the antioxidant response element (ARE) signaling pathway measured by Nrf2-dependant transcriptional activity (AID 720636; active = well fitted curve in the direction sought with a large enough effect in the repeat runs; an effect the other way counts as inactive or inconclusive;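 also: HepG2 cells with an ARE-driven luciferase reporter; % of control where 0% means no effect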). The essentials:
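ONE-Glo luminescence, read 30 min after reagent addition at room temperature, reflected ARE reporter activity in HepG2 cells that had been incubated with compound for 16 hr at 37 C in 1% dialyzed FBS.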

Assay [17] can be described thus: qHTS assay for small molecule agonists of the antioxidant response element (ARE) signaling pathway measured by Nrf2-dependant transcriptional activity - cell viability counter screen (AID 720653; active = well fitted curve in the direction sought with a large enough effect in the repeat runs; an effect the other way counts as inactive or inconclusive; also: % is scaled to controls: 0 for no effect and ±100 for the full control effect). The conditions noted are these: ARE-bla HepG2 viability, CellTiter-Glo ATP luminescence, 16 h; max response: stronger effect = lower value. The procedure, abridged:
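ARE-bla HepG2 cells (2,000/well) rested 5 hrs at 37C/5% CO2, then exposed to compounds in DMSO for 16 hrs. Viability was read in the same wells as intracellular ATP by luminescence, 30 min at room temperature after reagent addition.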

Assay [18] is described as follows: qHTS assay for small molecule activators of the human pregnane X receptor (PXR) signaling pathway (AID 720659; call rule not given here; also: 0% is about no effect).
Setting [19] is: measured here: PEO1 parental Z-AUC.

Sequence of Peroxisome proliferator-activated receptor alpha (Homo sapiens) (Q07869 whole entry, looked up): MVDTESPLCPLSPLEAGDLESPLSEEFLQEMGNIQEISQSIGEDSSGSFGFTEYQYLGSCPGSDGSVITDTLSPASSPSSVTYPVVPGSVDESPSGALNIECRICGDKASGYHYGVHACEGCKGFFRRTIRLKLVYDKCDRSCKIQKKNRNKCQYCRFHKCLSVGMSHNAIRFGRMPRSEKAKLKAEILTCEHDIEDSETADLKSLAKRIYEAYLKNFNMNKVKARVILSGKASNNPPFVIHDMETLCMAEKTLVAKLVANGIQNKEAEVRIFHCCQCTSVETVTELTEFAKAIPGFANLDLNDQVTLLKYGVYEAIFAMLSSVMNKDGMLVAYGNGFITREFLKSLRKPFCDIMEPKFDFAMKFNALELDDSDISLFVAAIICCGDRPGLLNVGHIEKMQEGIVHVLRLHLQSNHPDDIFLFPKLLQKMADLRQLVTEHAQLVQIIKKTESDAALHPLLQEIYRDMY
Sequence of Nuclear receptor subfamily 1 group I member 2 (Rattus norvegicus) (Q9R1A7 whole entry, looked up): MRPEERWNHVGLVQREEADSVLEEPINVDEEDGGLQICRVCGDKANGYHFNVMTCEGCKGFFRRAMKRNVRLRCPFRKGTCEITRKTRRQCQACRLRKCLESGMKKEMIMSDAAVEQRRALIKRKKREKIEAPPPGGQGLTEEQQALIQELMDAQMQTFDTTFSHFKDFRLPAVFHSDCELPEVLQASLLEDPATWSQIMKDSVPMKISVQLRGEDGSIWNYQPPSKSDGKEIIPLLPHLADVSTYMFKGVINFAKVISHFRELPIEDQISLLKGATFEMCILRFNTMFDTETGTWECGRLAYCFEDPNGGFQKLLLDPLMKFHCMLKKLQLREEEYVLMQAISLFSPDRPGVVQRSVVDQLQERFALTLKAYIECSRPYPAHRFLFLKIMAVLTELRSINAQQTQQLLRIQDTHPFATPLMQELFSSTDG
Sequence of Peroxisome proliferator-activated receptor delta (Homo sapiens) (Q03181 whole entry, looked up): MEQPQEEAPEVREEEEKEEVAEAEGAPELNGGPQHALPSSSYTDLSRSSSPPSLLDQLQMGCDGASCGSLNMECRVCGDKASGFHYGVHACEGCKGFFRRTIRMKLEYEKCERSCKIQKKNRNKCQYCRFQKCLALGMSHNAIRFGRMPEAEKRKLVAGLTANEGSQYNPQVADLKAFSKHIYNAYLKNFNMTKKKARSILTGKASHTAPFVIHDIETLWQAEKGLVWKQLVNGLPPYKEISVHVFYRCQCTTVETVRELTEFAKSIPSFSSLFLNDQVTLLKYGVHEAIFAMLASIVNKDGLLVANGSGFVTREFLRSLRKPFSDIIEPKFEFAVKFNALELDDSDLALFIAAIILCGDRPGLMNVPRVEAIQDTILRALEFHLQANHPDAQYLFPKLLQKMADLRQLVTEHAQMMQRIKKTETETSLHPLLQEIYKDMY
Sequence of Vitamin D3 receptor (Homo sapiens) (P11473 whole entry, looked up): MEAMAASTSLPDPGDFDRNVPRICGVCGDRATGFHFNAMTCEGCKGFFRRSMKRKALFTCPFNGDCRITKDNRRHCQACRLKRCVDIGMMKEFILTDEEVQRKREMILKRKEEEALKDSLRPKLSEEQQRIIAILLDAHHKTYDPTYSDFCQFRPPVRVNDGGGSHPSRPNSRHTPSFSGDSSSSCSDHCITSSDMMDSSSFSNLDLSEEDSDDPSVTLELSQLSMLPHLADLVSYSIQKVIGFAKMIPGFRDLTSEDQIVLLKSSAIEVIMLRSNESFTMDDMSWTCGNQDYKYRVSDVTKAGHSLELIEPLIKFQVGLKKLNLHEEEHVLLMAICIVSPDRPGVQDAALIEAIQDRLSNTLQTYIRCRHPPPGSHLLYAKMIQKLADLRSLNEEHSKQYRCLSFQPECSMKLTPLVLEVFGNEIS
Sequence of Thyroid hormone receptor beta (Homo sapiens) (P10828 whole entry, looked up): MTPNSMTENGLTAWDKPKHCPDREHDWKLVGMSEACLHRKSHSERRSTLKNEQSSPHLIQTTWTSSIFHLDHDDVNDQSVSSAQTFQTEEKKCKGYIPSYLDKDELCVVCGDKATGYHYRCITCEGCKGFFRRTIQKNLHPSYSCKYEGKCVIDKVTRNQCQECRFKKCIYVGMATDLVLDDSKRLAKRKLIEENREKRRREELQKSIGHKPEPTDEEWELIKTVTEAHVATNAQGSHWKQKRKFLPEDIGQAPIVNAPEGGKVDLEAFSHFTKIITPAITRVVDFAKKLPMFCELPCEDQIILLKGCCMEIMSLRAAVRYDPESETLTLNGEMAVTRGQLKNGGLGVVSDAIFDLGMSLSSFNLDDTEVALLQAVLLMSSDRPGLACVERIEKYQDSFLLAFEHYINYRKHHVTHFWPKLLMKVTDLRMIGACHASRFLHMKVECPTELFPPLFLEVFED
Sequence of Peroxisome proliferator-activated receptor gamma (Homo sapiens) (P37231 whole entry, looked up): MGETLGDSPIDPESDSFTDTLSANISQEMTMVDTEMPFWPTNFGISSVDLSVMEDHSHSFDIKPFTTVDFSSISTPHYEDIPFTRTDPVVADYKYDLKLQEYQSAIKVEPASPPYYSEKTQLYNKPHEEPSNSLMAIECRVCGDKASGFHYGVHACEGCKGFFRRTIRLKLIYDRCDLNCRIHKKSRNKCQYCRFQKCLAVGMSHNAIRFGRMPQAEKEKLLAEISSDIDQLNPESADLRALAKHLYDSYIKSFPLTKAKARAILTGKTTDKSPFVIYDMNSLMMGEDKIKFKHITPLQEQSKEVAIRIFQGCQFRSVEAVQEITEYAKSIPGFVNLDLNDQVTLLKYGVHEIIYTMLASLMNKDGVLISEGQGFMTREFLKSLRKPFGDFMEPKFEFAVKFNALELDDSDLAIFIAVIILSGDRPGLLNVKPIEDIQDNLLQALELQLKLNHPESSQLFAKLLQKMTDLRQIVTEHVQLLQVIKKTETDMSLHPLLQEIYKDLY

`C=C[C@@H]1C[C@]1(NC(=O)[C@@H]1C[C@@H](Oc2ncc(OC)c3ccc(Cl)cc23)CN1C(=O)[C@@H](NC(=O)OC(C)(C)C)C(C)(C)C)C(=O)NS(=O)(=O)C1CC1`: the Potency in assay [1] is 20.5 µM (active).
With `Cc1cccc(C)c1N(CC(=O)Nc1ccc(-c2ncon2)cc1)C(=O)C1CCS(=O)(=O)CC1`, in [1], the Potency entry is “inactive”.
For the molecule `CC(=O)N[C@@H](CC(C)C)C(=O)N[C@@H](CC(C)C)C(=O)N[C@H](C=O)CCCN=C(N)N`, in assay [1], the Potency entry is “inactive”.
Regarding `CC1(C)CC[C@]2(C(=O)O)CC[C@]3(C)C(=CC[C@@H]4[C@@]5(C)CC[C@H](O)C(C)(C)[C@@H]5CC[C@]43C)[C@@H]2C1`, in [1], the Potency result was “inactive”.
On to `CCC(C)n1ncn(-c2ccc(N3CCN(c4ccc(OCC5COC(Cn6cncn6)(c6ccc(Cl)cc6Cl)O5)cc4)CC3)cc2)c1=O` (stereo not drawn), for which the Z-AUC was -0.487 (inactive) in assay [2], 0.019 in assay [2] (setting [19]) and -0.0223 in assay [2] (measured here: PEO4 Z-AUC). Moreover, the activity, negative = inhibition was 0.495% (inactive) in assay [3] (parasite line A) and -11% (inactive) in [3] (parasite line B). For the same molecule, the Potency entry in assay [4] is “inactive”.
On to `O=C(Nc1ccccc1)c1ccccc1O`, for which the figures for the max response in [5], in assay [11] and in assay [13] were -6.49%, -0.0723% (inactive) and -1.47% (inactive), respectively. Also, the Potency entry in assay [6] and in assay [12] was “inactive” in each case. Further, the molecule was called inactive in assay [7] and in assay [8]. Further, in [9], the Potency is 15.4 µM (active). Moreover, the activation in [10] was 20.6% (inactive).
As to `CC(C)C[C@H](NC(=O)CNC(=O)c1cc(Cl)ccc1Cl)B1OC(=O)C(CC(=O)O)(CC(=O)O)O1`, the Potency in assay [1] was 1.63 µM (active).
For the molecule `CC12CCC(CC1=O)C2(C)C` (stereo not drawn), the max response in assay [5] was -33.5% and 11.1%; in assay [11] it was -4.19% (inactive) and 0.373% (inactive); in assay [17] it was -1.85% (inactive) and 2.1% (inactive); in [13] it was 4.6% (inactive) and -1.11% (inactive). Besides, the Potency entry in assay [6], in assay [9], in [16] and in [12] was “inactive” each time. Moreover, the call in assay [14], in assay [15], in assay [8] and in [18] was inactive. In assay [10], the activation is -2.06% (inactive) and 2.14% (inactive).
For `CCCCN(Cc1ccc(C(=O)NO)cc1)C(=O)Nc1ccccc1`, the Potency result in assay [1] was “inactive”.
Turning to `Cc1cc(/C=C/C#N)cc(C)c1Nc1ccnc(Nc2ccc(C#N)cc2)n1`, the Potency in assay [1] was 16.3 µM (active).
For the molecule `CC(C)CN(C[C@@H](O)[C@H](Cc1ccccc1)NC(=O)O[C@H]1CCOC1)S(=O)(=O)c1ccc(N)cc1`, the activity, negative = inhibition in assay [3] (parasite line A) is -4.85% (inactive); in assay [3] (parasite line B) it was -24.9% (inactive). Also, the Potency result in assay [4] was “inactive”.
As for `O=C1CCC[C@@H]2[C@@H]3CCC[N@+]4([O-])CCC[C@H](CN12)[C@H]34`, the Z-AUC was 1.48 (inactive) in assay [2], 0.635 in assay [2] (setting [19]) and 0.881 in [2] (measured here: PEO4 Z-AUC).
As to `CC(C)CN(C[C@@H](OP(=O)(O)O)[C@H](Cc1ccccc1)NC(=O)O[C@@H]1CCOC1)S(=O)(=O)c1ccc(N)cc1`, the values for the activity, negative = inhibition in assay [3] (parasite line A) and in assay [3] (parasite line B) were -4.75% (inactive) and 9.93% (inactive), respectively. For the same molecule, in [4], the Potency entry is “inactive”.
Regarding `CCCCCCCCOC(=O)c1cc(O)c(O)c(O)c1`, the max response in assay [5] is -19.5%; in [11], -2.68% (inactive); in assay [17], -10.2% (inactive); in assay [13], -0.212% (inactive). In addition, the Potency result in [6], in assay [9], in assay [16] and in assay [12] was “inactive” throughout. For the same molecule, the molecule was classed as inactive in assay [7], in assay [14], in assay [15], in assay [8] and in assay [18].
As for `COc1ccc(-c2oc3cc(OC)c(OC)c(O)c3c(=O)c2OC)cc1O`, in assay [1], the Potency was 0.816 µM (active).

The values are drawn from PubChem BioAssay (NCATS).
